Here are results for 21 molecules from PubChem BioAssay (NCATS).

Records with an inconclusive call do not appear. Values without a mark were called inactive. Activity calls are given as the source filed them. Calls follow the shape of the dose curve; as a rule, active = well fitted cell-killing curve with a large enough effect; inconclusive = small, poorly fitted or top-dose-only effect, or effect the other way; inactive = no such curve, though single readings can be large or run the other way.
Potency is read from the fitted curve at half-maximal effect.

A short description of this experiment: Quantitative High-Throughput drug screen in 47 multiple myeloma cell lines against the NCATS MIPE library collection: MM1R_ATCC cell viability assay (AID 1918981). Also: nearly all actives have a fitted effect of over 35% in size. Particulars: MM1R multiple myeloma cells, CellTiter-Glo viability, 48 h; series mostly up to 45.8 µM; viability (% of control): at the top concentration. In outline: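 500 cells/well; MIPE 4.0 drugs pin-transferred; 48 h, 37C, 5% CO2. CellTiter-Glo, 5 min RT, luminescence. Controls: DMSO 100%, media 0%.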
In the case of `O=C1c2ccccc2-[n+]2ccc3c([nH]c4ccccc43)c21`, the Potency was 2.09 µM (active).
On the same count and under the same terms, for `CC[C@]1(O)C[C@@H]2CN(CCc3c([nH]c4ccccc34)[C@@](C(=O)OC)(c3cc4c(cc3OC)N(C=O)[C@@H]3C45CCN4CC=C[C@](CC)([C@H]45)[C@@H](OC(C)=O)[C@]3(O)C(=O)OC)C2)C1` (stereo partly specified) the value was 20.9 µM (active).
Turning to `NC(=O)[C@@H](CCC(F)(F)F)N(Cc1ccc(-c2ncon2)cc1F)S(=O)(=O)c1ccc(Cl)cc1`, the “viability (% of control)” value was 97%.
With `O=C(Nc1cccc(Br)c1)c1cccc(S(=O)(=O)N2CCCCCC2)c1`, the Potency is 18.7 µM (active).
Regarding `COC[C@@H](c1ccc(C(F)(F)F)cc1)N1CCN(C2(C)CCN(C(=O)c3c(C)ncnc3C)CC2)C[C@H]1C`, the “viability (% of control)” value is 104%.
As for `O=C1NC(=O)C(=Cc2cccc(C(F)(F)F)c2)S1`, the “viability (% of control)” value was 106%.
Take `O=c1cc(N2CCOCC2)oc2c(-c3cccc4c3sc3ccccc34)cccc12`: the Potency is 16.6 µM (active).
`CCN(CC)CCOc1ccc(C(=C(Cl)c2ccccc2)c2ccccc2)cc1`: the “viability (% of control)” value was 110%.
Regarding `C[C@H]1[C@H](NC(=O)C(=NOC(C)(C)C(=O)O)c2csc(N)n2)C(=O)N1S(=O)(=O)O`, the “viability (% of control)” value was 134%.
In the case of `O=C1NC(=O)C(=Cc2ccc3nccnc3c2)S1`, the Potency was 8.12 µM (active).
As for `COCCOc1nc(-c2ccc(Cl)c(Cl)c2)n(-c2ccc(NC(=O)CCl)cc2)n1`, the Potency was 14.8 µM (active).
Turning to `O=c1cc(-c2ccccc2)oc2cc(O)c(O)c(O)c12`, the Potency was 23.5 µM (active).
`C[C@@H]1CCN(C(=O)CC#N)C[C@H]1N(C)c1ncnc2[nH]ccc12`: the “viability (% of control)” value is 93%.
Turning to `CN(C)C1CCN(C(=O)c2ccc(NC(=O)Nc3nc(N4CCOCC4)nc(N4CCOCC4)n3)cc2)CC1`, the Potency was 0.0418 µM (active).
For `C[C@H](NC(=O)C(=O)Nc1ccccc1C(C)(C)C)C(=O)N[C@@H](CC(=O)O)C(=O)COc1c(F)c(F)cc(F)c1F`, the “viability (% of control)” value was 105%.
Turning to `O=C(NCc1ccncc1)C12C[C@H]3C[C@@H](C1)CC(c1ccc(Cl)cc1)(C3)C2`, the Potency was 18.7 µM (active).
On to `CC(=O)O[C@]1(C(C)=O)CC[C@@H]2[C@@H]3C[C@H](C)C4=CC(=O)CC[C@]4(C)[C@H]3CC[C@@]21C`, for which the Potency was 20.9 µM (active).
For the molecule `Clc1ccc(-c2nc3sccn3c2C=NOCc2ccc(Cl)c(Cl)c2)cc1`, the “viability (% of control)” value is 113%.
On to `O=C(O)[C@H]1O[C@H](Oc2cc3oc(-c4ccccc4)cc(=O)c3c(O)c2O)[C@H](O)[C@@H](O)[C@H]1O`, for which the Potency is 23.5 µM (active).
Turning to `NC(=O)c1cnc(-c2ccc(C3(N)CCC3)cc2)c(-c2ccccc2)c1`, the Potency is 7.43 µM (active).
Still for that read-out and setting: for `CCc1ccc(OCc2ccccc2C(=O)Nc2ccc3nc(C)cc(N)c3c2)cc1` the value was 3.32 µM (active).
